Drawing on PubChem BioAssay, this text covers inclusion score, aggregation suppression score and period change for 28 compounds.

Active and inactive are the calls of the source. How the calls were made is not given here.

The first assay can be described thus: GFP-Q80 aggregate reduction, neuronal-like cells, cell-based, NGF-treated PC12, GFPQ80 (AID 1614).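 Further: lower means fewer inclusions and 0 means no inclusions at all.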 The note with it: PC12 NGF-treated GFP-polyQ80 inclusion reduction.
`NS(=O)(=O)c1cc2c(cc1Cl)NC=NS2(=O)=O` returned an inclusion score of 2.
On to `O=C1C(CCS(=O)c2ccccc2)C(=O)N(c2ccccc2)N1c1ccccc1` (stereo not given), for which the inclusion score worked out at 1.5.
In turn, `Cc1ccccc1C(OCCN(C)C)c1ccccc1` (stereo not given) yielded an inclusion score of 2.
`CN(C)CCOC(c1ccc(Cl)cc1)c1ccccn1` (stereo not given) registered an inclusion score of 2.
In the case of `NCc1ccc(S(N)(=O)=O)cc1`, the inclusion score stood at 2.
In the case of `Cc1ccc(C)c(OCCCC(C)(C)C(=O)O)c1`, the inclusion score came out at 2.
`NS(=O)(=O)c1cc2c(cc1C(F)(F)F)NC(Cc1ccccc1)NS2(=O)=O` (stereo not given) gave an inclusion score of 2.
For the compound `COC1=CC(=O)C[C@@H](C)[C@]12Oc1c(Cl)c(OC)cc(OC)c1C2=O`, the inclusion score was found to be 2.
In turn, `Cc1cn([C@H]2C[C@H](N=[N+]=[N-])[C@@H](CO)O2)c(=O)[nH]c1=O` registered an inclusion score of 2.
Same read-out and setting: to `COc1ccc(OC)c(C(O)CNC(=O)CN)c1` (stereo not given) belongs 2; to `OC(CCN1CCCC1)(c1ccccc1)C1CCCCC1` (stereo not given), 2; to `CCCNCC(O)COc1ccccc1C(=O)CCc1ccccc1` (stereo not given), 2.
In turn, `NC(=O)c1cnccn1` gave an inclusion score of 2.
Regarding `COc1ccccc1OCC(O)COC(N)=O` (stereo not given), the inclusion score stood at 2.
`Cn1cnc([N+](=O)[O-])c1Sc1ncnc2nc[nH]c12` yielded an inclusion score of 2.
As to `c1ccc2[nH]c(-c3cscn3)nc2c1`, the inclusion score turned out to be 2.
In turn, `Cc1onc(-c2c(Cl)cccc2Cl)c1C(=O)N[C@@H]1C(=O)N2[C@@H]1SC(C)(C)[C@@H]2C(=O)O` registered an inclusion score of 2.
Turning to `CO[C@@]1(NC(=O)Cc2cccs2)C(=O)N2C(C(=O)O)=C(COC(N)=O)CS[C@@H]21`, the inclusion score worked out at 2.
In turn, `CCc1cccc2c3c([nH]c12)C(CC)(CC(=O)O)OCC3` (stereo not given) yielded an inclusion score of 2.
The compound `CC(C)(C)NCC(O)COc1cccc2c1C[C@H](O)[C@H](O)C2` (stereo not given in full) yielded an inclusion score of 2.
The compound `O=S(=O)(O)CCS` came in with an inclusion score of 2.
As for `O=c1[nH]cc(F)c(=O)[nH]1`, the inclusion score came to 2.

A short description of a further assay: 75Q-TubH aggregate inhibition, S. cerevisiae, yeast (AID 1616). The note with it: S. cerevisiae 75Q-TubH polyglutamine aggregation suppression; stronger effect = higher value.
Consider `OCCN1CCN(CCCN2c3ccccc3Sc3ccc(C(F)(F)F)cc32)CC1`, for which the aggregation suppression score came to 1.51.
As to `NS(=O)(=O)c1cc2c(cc1Cl)NC=NS2(=O)=O`, the aggregation suppression score was determined as 1.42.
On the same count and under the same terms, to `O=C1C(CCS(=O)c2ccccc2)C(=O)N(c2ccccc2)N1c1ccccc1` (stereo not given) belongs 0.341.
`Cc1ccc(-c2cc(C(F)(F)F)nn2-c2ccc(S(N)(=O)=O)cc2)cc1` displayed an aggregation suppression score of 0.638.
With `Cc1ccccc1C(OCCN(C)C)c1ccccc1` (stereo not given), the aggregation suppression score was determined as 1.25.
Take `CCc1nc(N)nc(N)c1-c1ccc(Cl)cc1`: the aggregation suppression score worked out at 0.999.
Consider `CN(C)CCOC(c1ccc(Cl)cc1)c1ccccn1` (stereo not given), for which the aggregation suppression score worked out at 1.21.
The same measure, in the same setting: to `Nc1ncn([C@@H]2O[C@H](CO)[C@@H](O)[C@H]2O)c(=O)n1` belongs 1.25; to `NCc1ccc(S(N)(=O)=O)cc1`, 1.05; to `Cc1ccc(C)c(OCCCC(C)(C)C(=O)O)c1`, -0.02.
On the same count and under the same terms, to `NS(=O)(=O)c1cc2c(cc1C(F)(F)F)NC(Cc1ccccc1)NS2(=O)=O` (stereo not given) belongs 1.15.
`COC1=CC(=O)C[C@@H](C)[C@]12Oc1c(Cl)c(OC)cc(OC)c1C2=O` came in with an aggregation suppression score of 1.07.
For `Cc1cn([C@H]2C[C@H](N=[N+]=[N-])[C@@H](CO)O2)c(=O)[nH]c1=O`, the aggregation suppression score amounted to 1.12.
In turn, `COc1ccc(OC)c(C(O)CNC(=O)CN)c1` (stereo not given) came in with an aggregation suppression score of 1.16.
Still for that read-out and setting: to `OC(CCN1CCCC1)(c1ccccc1)C1CCCCC1` (stereo not given) belongs 1.66.
Same read-out and setting: as for `CCCNCC(O)COc1ccccc1C(=O)CCc1ccccc1` (stereo not given), the figure is 0.81.
The compound `NC(=O)c1cnccn1` displayed an aggregation suppression score of 0.921.
On the same count and under the same terms, as for `COc1ccccc1OCC(O)COC(N)=O` (stereo not given), the figure is 1.52; as for `COC(=O)Nc1nc2ccc(C(=O)c3ccccc3)cc2[nH]1`, 0.598.
`Cn1cnc([N+](=O)[O-])c1Sc1ncnc2nc[nH]c12` displayed an aggregation suppression score of 1.11.
Turning to `c1ccc2[nH]c(-c3cscn3)nc2c1`, the aggregation suppression score stood at 0.142.
Take `Cc1onc(-c2c(Cl)cccc2Cl)c1C(=O)N[C@@H]1C(=O)N2[C@@H]1SC(C)(C)[C@@H]2C(=O)O`: the aggregation suppression score came to 1.09.
On to `Clc1ccc2c(c1)C(N1CCNCC1)=Nc1ccccc1O2`, for which the aggregation suppression score was found to be 1.13.
Regarding `CO[C@@]1(NC(=O)Cc2cccs2)C(=O)N2C(C(=O)O)=C(COC(N)=O)CS[C@@H]21`, the aggregation suppression score was 0.182.
On the same count and under the same terms, to `CCc1cccc2c3c([nH]c12)C(CC)(CC(=O)O)OCC3` (stereo not given) belongs 0.918; to `CC(C)(C)NCC(O)COc1cccc2c1C[C@H](O)[C@H](O)C2` (stereo not given in full), 1.12.
On the same count and under the same terms, to `O=S(=O)(O)CCS` belongs 1.35; to `O=c1[nH]cc(F)c(=O)[nH]1`, 0.203.

A further assay is described as follows: compounds altering circadian rhythm period length – cell-based, LOPAC library, luminescence reporter (AID 2774).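 Further: values are relative to mean of DMSO wells on each plate.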 The settings on record: circadian reporter cells, at 7 µM, actives lie on both sides.
`OCCN1CCN(CCCN2c3ccccc3Sc3ccc(C(F)(F)F)cc32)CC1`: the period change was 0.01 h (inactive).
Still for that read-out and setting: to `NS(=O)(=O)c1cc2c(cc1Cl)NC=NS2(=O)=O` belongs 0.02 h (inactive); to `Cc1ccccc1C(OCCN(C)C)c1ccccc1` (stereo not given), 0.21 h (inactive).
Consider `Nc1ncn([C@@H]2O[C@H](CO)[C@@H](O)[C@H]2O)c(=O)n1`, for which the period change is 0.105 h (inactive).
As to `CCCNCC(O)COc1ccccc1C(=O)CCc1ccccc1` (stereo not given), the period change is -0.03 h (inactive).
On the same count and under the same terms, to `NC(=O)c1cnccn1` belongs 0 h (inactive).
In the case of `Cn1cnc([N+](=O)[O-])c1Sc1ncnc2nc[nH]c12`, the period change was 0.485 h (inactive).
Still for that read-out and setting: to `Clc1ccc2c(c1)C(N1CCNCC1)=Nc1ccccc1O2` belongs 0.105 h (inactive); to `CCc1cccc2c3c([nH]c12)C(CC)(CC(=O)O)OCC3` (stereo not given), -0.07 h (inactive); to `O=c1[nH]cc(F)c(=O)[nH]1`, 0.215 h (inactive).
